Most compounds without a hit are left out; they make up all but 6.5% or so of the library.
VACV Venus inh – inhibitors of vaccinia virus (Venus reporter); Vaccinia virus Venus reporter expression, fluorescence; Potency, µM (titrated, usually from 36.5 µM), without a hit: at the top dose activity change, negative = inhibition, most hits filed as inhibitors; AID 720580; actives 0.46% (n = 330,000); calls by dose curve; tested in A549 cells; note: potency is the fitted concentration of half-maximal effect; nearly all actives have a fitted effect of over 30% in size
Marburg entry inh – inhibitors of Marburg virus binding or cell entry. Marburg virus pseudotyped entry inhibition, cell reporter. Potency, µM (titrated, usually from 37.8 µM), for the others: at the highest dose activity change, negative = inhibition, usual class: inhibitors. actives 1.8% (n = 300,000). AID 540276; calls by dose curve; tested in HEK293 cells; note: potency is the fitted concentration of half-maximal effect
FMDV inh – foot and mouth disease virus antiviral activity; FMDV antiviral cell-based qHTS; Potency, µM (series often up to 57.9 µM), for the others: top-dose activity change, negative = inhibition, most hits filed as inhibitors; actives 1.2% (n = 410,000); calls by dose curve; tested in HEK293T cells; note: read-out not given here; potency is the fitted concentration of half-maximal effect; nearly all actives have a fitted effect of over 45% in size
LASV entry inh – Lassa virus entry inhibition | Lassa virus pseudotype entry inhibition, cell reporter | Potency, µM (titrated, usually from 37.9 µM), without a hit: at the top dose activity change, negative = inhibition, actives largely listed as inhibitors | actives 1.2% (n = 300,000); calls by dose curve; tested in HEK293 cells; note: potency is the fitted concentration of half-maximal effect; nearly all actives have a fitted effect of over 50% in size
VACV mCherry inh – inhibitors of vaccinia virus infection (mCherry reporter signal). Vaccinia virus mCherry reporter infection, fluorescence. Potency, µM (top dose mostly 36.5 µM), inactives show at the highest dose activity change, negative = inhibition, actives largely listed as inhibitors. actives 0.63% (n = 310,000); calls by dose curve; tested in A549 cells; note: potency is the fitted concentration of half-maximal effect; nearly all actives have a fitted effect of over 35% in size
HCMV antiviral – human cytomegalovirus inhibition; HFF cells, HCMV-luciferase reporter, 72 h; stronger effect = lower value; activity change, negative = inhibition, % at 57.5 µM; actives 4.5% (n = 410,000); in the data active = activity change below about -60%; inconclusive = no clear call, values can overlap the other calls; inactive = above about -39%
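Cell-based, HFFs, 1000 cells/well, 16 h 37C; cpds in DMSO + HCMV-luc, MOI 1 PFU/cell; 72 h 37C; OneGlo luminescence after 5 min RT; norm. to buffer vs Salinomycin 10uM.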
The depositor's hits bear a star; i = inactive; ? = inconclusive; . = no result shown; [ ] = another dose, or the depositor's remark. % is set by controls: 0 for no effect and ±100 for the full control effect.

SMILES	VACV Venus inh	Marburg entry inh	FMDV inh	LASV entry inh	VACV mCherry inh	HCMV antiviral
COc1ccc(NC(=O)c2ccc(Cl)c(S(=O)(=O)N3CC(C)OC(C)C3)c2)cn1 (configuration not stated)	.	.	?	.	.	-90*
Cc1ccc(-n2nc3c(N4CCC(C(=O)NCCc5ccccc5)CC4)nnc(C)c3c2C)cc1	11µM*	.	?	-9%[46.1 µM]	10µM*	-19
COCCNC(=O)CCCn1c(SCc2ccccc2C)nc2c(sc3ccccc32)c1=O	-16%	?	?	?	-23%	?
CCCc1c(NC(=O)Nc2ccc(Cl)cc2Cl)cnn1-c1ccccc1	-8%	0.89µM*	0%	?	?	?
CC1=C(Nc2ccc(C(=O)O)cc2)C(=O)c2ccccc2C1=O	.	.	9%	.	.	76
CCCNC(=O)CS(=O)(=O)Cc1nc(-c2ccccc2C)oc1C	-20%	.	-13%	.	i	5
CN(Cc1cccc(-c2ccncc2)c1)C(=O)Oc1ccccc1Cc1ccccc1	-21%	.	22µM*	.	2%	.
Cc1nn2c(NCc3ccccn3)c3c(nc2c1-c1ccccc1)CCC3	?	?	?	?	10µM*	-83*
COc1ccccc1-c1nnc(Sc2nc([N+](=O)[O-])nn2C)o1	.	?	28µM*	-27%	.	-75*
O=C(O)c1ccccc1S(=O)(=O)Cc1ccccc1	-3%	1%	.	8%	i	-26
COc1ccccc1C(=O)NC(=S)Nc1ccc(NC(=O)c2cccs2)cc1	-22%	?	?	-24%	-28%	-67*
CC(=O)OC(C)C1C2=C(C(=O)CC1(C)O)C(=O)c1c(ccc(-c3ccc4c(c3O)C(=O)C3=C(C4=O)C(C(C)OC(C)=O)C(C)(O)CC3=O)c1O)C2=O (configuration not stated)	6%	-3%	18µM*	-5%[46.1 µM]	?	-68*
Cc1nc2ccccc2c2c(N)c3ccccc3n12	-3%	-21%[46.1 µM]	-21%	-4%	4%	-63*
CCOC(=O)N/N=C/c1cn(CCCOc2ccccc2)c2ccccc12	-13%	?	-23%	?	-24%	51
O=c1oc(Cl)c(Cl)c2c1CCCC2	.	-28%	.	.	.	.
CC[C@H](C)[C@H](NC(=O)[C@H](CCCN=C(N)N)NC(=O)[C@H](CCCN=C(N)N)NC(=O)[C@H](CC(C)C)NC(=O)[C@H](Cc1ccccc1)NC(=O)CNC(=O)CN)C(=O)N[C@@H](CCCN=C(N)N)C(=O)N1CCC[C@H]1C(=O)N[C@@H](CCCCN)C(=O)N[C@@H](CC(C)C)C(=O)N[C@@H](CCCCN)C(=O)O	-11%[3.33 µM]	.	0%[6.7 µM]	.	-23%[3.33 µM]	.
COc1ccccc1CCNC(=O)C(=O)NCC(c1ccco1)S(=O)(=O)c1ccc(F)cc1 (configuration not stated)	-16%	.	-17%	-10%[46.1 µM]	-6%	-15
O=C(OCc1ccc(F)cc1)c1ccc2c(c1)-c1ccccc1C2=O	-19%	-3%	44%	1.1µM*	.	-2
O=[N+]([O-])c1cc(CN2CCCC2)c2cccnc2c1O	-8%	-9%	-1%	-1%	-16%	.
O=C(CC(=O)Nc1cccc(F)c1)Nc1cccc(F)c1	-7%	2%	67%	0%	i	52
O=C(NCc1ccncc1)c1cnn(-c2nccc(-c3cc4ccccc4o3)n2)c1C1CC1	-11%	.	-19%	.	-17%	.
COc1ccc(C(=O)N2CCCCCC2)cc1OC1CCN(C(C)=O)CC1	-4%	7%	-7%	0%	-15%	-78*
Cc1cc(NC(=O)COn2nnc3ccc(S(C)(=O)=O)cc32)ccc1Br	.	.	-25%	.	.	?
N#C/C(=C\C=C\c1ccccc1[N+](=O)[O-])C(=O)NC1CCCCC1	?	?	25µM*	?	?	.
COc1ccc(CCNc2nc(-c3ccncc3)cs2)cc1OC	-8%	.	?	.	-19%	-26
SMILES	VACV Venus inh	Marburg entry inh	FMDV inh	LASV entry inh	VACV mCherry inh	HCMV antiviral
O=C(Nc1ccc(N2CCN(C(=O)c3ccccc3)CC2)cc1)c1ccc2c(c1)OCCO2	-11%	?	32µM*	?	-4%	-69*
CN(C)CCCN1c2ccc3ccccc3c2Sc2cccc(Cl)c21	?	?	-18%	?	?	3
Cc1c(C(=O)N2CCN(C(C)C)CC2)sc2ncnc(NCc3ccco3)c12	-24%	.	-3%	.	-26%	.
C=C1[C@@H](O)[C@@H]2O[C@]3(CC[C@H](/C=C/[C@@H](C)[C@@H]4CC(C)=CC5(O[C@H](C[C@@](C)(O)C(=O)OC)CC[C@H]5O)O4)O3)CC[C@H]2O[C@@H]1[C@@H](O)C[C@H](C)[C@H]1OC2(CCCCO2)CC[C@H]1C (some centres not stated)	1.3µM*	.	10%	.	1.3µM*	.
COC(=O)C1=C(C(=O)OC)[C@@H]2Nc3ccccc3[C@@]23C[C@@H](C(=O)OC)N(C(=O)Nc2ccccc2F)C3=N1	.	-9%[14.2 µM]	.	.	.	.
CSc1nc(C(=O)N2CCc3c(cnc(C)c3CNC(=O)c3ccc4c(c3)OCO4)C2)cs1	-3%	.	0%	.	-15%	.
C/C(CC(=O)Nc1ccccn1)=N\NC(=O)c1ccc2ccccc2c1	-6%	16%	33%	3%	-19%	-4
CC(C)(C)c1cc(/C=N/NC(=O)Cc2nc3ccccc3[nH]2)cc(C(C)(C)C)c1O	-4%	-3%	-24%	-2%	.	-79*
COc1ccc(-c2cc(C)no2)cc1S(=O)(=O)N1CCN(c2cccc(C)c2)C(C)C1 (configuration not stated)	?	.	?	?	?	-74*
COc1ccc(OC)c(/C=C/c2c([N+](=O)[O-])c(=O)n(C)c(=O)n2C)c1	-19%	-29%[46.1 µM]	-23%	.	-25%	-5
CC(=O)c1ccc(NC(=O)c2cnc(N3CCCC3)nc2C)cc1	-6%	.	?	-23%[46.1 µM]	9%	-1
COc1ccc2c(c1)C(C)=CC(C)(C)N2S(=O)(=O)c1ccc(Br)cc1	-13%	?	-17%	?	-5%	-80*
CC1=C(/C=C/C(C)=C/C=C/C(C)=C/C(=O)Nc2ccc(O)cc2)C(C)(C)CCC1	?	?	?	10µM*	?	-77*
O=C(CNc1cc(S(=O)(=O)N2CCCC2)ccc1OCC(F)(F)F)Nc1ccc(SC(F)F)cc1	?	8.2µM*	-24%	18µM*	?	-63*
COc1cccc(/C=N/NC(=O)c2ccncc2)c1OC(=O)c1ccc(Br)cc1	-29%	?	-15%	?	4.5µM*	.
CC(NC(=O)COc1ccccc1-c1ccccc1)c1ccccc1 (configuration not stated)	-6%	?	?	18µM*	i	-69*
Cc1ccc(NN2C(=O)C=C(c3ccc(Cl)cc3)C2=O)cc1	?	?	40µM*	?	?	236
O=C(CN1C(=O)C2(SCC(=O)N2c2ccccc2)c2ccccc21)Nc1ccccc1C(F)(F)F (configuration not stated)	2%	.	-15%	12%[46.1 µM]	-1%	9
Cc1ccc(C)c(OCCn2cc(C(=O)c3cccs3)c3ccccc32)c1	-19%	-22%[46.1 µM]	-25%	0%[46.1 µM]	-13%	-23

Compound activity: PubChem, National Center for Advancing Translational Sciences (NCATS)
